Records with an inconclusive call do not appear. The source made the active and inactive calls. The call rests on the fitted dose curve; in most records, active means well fitted curve in the direction sought with a large enough effect; inconclusive means small, poorly fitted or top-dose-only effect, or another doubt; inactive means no such curve, though single readings can be large or run the other way.

A short description of the test: qHTS Assay for Lipid Storage Modulators: CytotoxicityAssay against Probe and Analogs. To be noted: 3T3-L1 adipocytes cytotoxicity, imaging cell count; series mostly up to 20 µM. An excerpt: Storing lipids as a reservoir for energy or the anabolism of elementary metabolites is a common feature of probably all cells and is conserved from bacteria to humans. The universal cellular lipid storage organelle is the so-called lipid storage droplet (LD). Although ubiquitous, LDs share a simple structure composed of a hydrophobic core that harbors the storage lipids, which is shielded by a droplet-specific phospholipid monolayer to which proteins are attached. The current model of LD biogenesis involves an incorporation of the lipid core into the membrane leaflets of the endoplasmic reticulum (ER) followed by a subsequent budding-like maturation of a LD, which ultimately pinches off. Once released, LD volume can increase by localized lipogenesis or fusion of existing droplets. Storage lipids are re-mobilized enzymatically by lipase activity. Lipase regulation in the adipocyte is heavily studied and involves multiple components including catecholamine signaling, the LD-associated proteins Perilipin and comparative gene identification-58 (CGI-58) and at least two lipases named hormone sensitive lipase (HSL) and adipocyte triglyceride lipase (ATGL). LD regulation outside of the adipocyte is poorly understood and only few components are known. However, there is an urgent need to learn more about ectopic fat depots as mislocalized storage of lipids, for example in the liver or muscle, is an eminent health problem associated with insulin resistance or the metabolic syndrome. We developed a laser-scanning cytometer assay to enable 1,536-well screening and combined the results of the small molecules screen with an RNAi database based on lipid storage. In this assay we tested analogs of the probe in a cytotoxicity assay. NIH Molecular Libraries Probe Production Centers Network [MLPCN] NIH Chemical Genomics Center [NCGC] MLPCN Grant: MH085686 Assay Submitter (PI): Mathias Beller, Max-Planck-Institut fur Biophysikalische Chemie
3T3-L1 cells were obtained from ATCC (CL-173). Pre-adipocyte medium (PM-1),differentiation medium (DM-2) and after adipocyte medium (AM-1) were purchased from Zen-Bio (# PM-1-L1, DM-2-L1, AM-1-L1). […] of PM-1containing 3,000 cells was dispensed into each well of a 96-well plate (Corning, #3340), and the assay plates were incubated at 37 °C, 95% humidity and 5% CO2 for 3-5 days. The differentiation of pre-adipocyte to adipocyte was induced by removing the pre-adipocyte medium and replacing with […] of differentiation medium. […] of compounds at different concentrations dissolved in differentiation medium were added to the assay plates, along with medium exchange for differentiation to test their effects on adipocyte differentiation. The final DMSO concentration was 0.5%. Triacsin C (Sigma-Aldrich T-4540), an inhibitor of long-chain fatty acyl CoA synthetase that blocks synthesis of triglycerides, was used as a positive control for lipid under-storage. After 3 days, differentiation medium was replaced with 200ul of adipocyte maintenance medium and assay plates were incubated for 4 days. Cells were then fixed using4% of paraformaldehyde in PBS for 30 minutes at room temperature, washed 3 times with PBS buffer. Finally, the cells were stained using […] of PBS containing BODIPY lipid dye 493/530 (1:2000 -, Life Technologies, # D-3922), Hoechst 33342 (1:1000, Life Technologies, #H3570) and CellMask deep red dye (1:10,000 , Life Technologies, #H32721). Images were acquired using InCell 2000 (GE), number of cells, number of lipids, size of lipids and cells were analysis using GE Investigator software.
In general terms: qHTS replaces the single test concentration by a dilution series.
Consider `CCOc1ccc(CCNC(=O)c2cc3ccccc3n2Cc2ccccn2)cc1OCC`, for which the molecule was called inactive. Consider `CCOc1ccc(CCNC(=O)c2cc3cccnc3n2Cc2cccc(C)n2)cc1OCC`, for which the result was inactive. As for `CCOc1ccc(CCNC(=O)c2cc3sccc3n2Cc2ccc(F)cc2F)cc1OCC`, the molecule was classed as inactive. Consider `CCOc1ccc(CCNC(=O)c2cc3sccc3n2CCN(C)C)cc1OCC`, for which the molecule was called inactive. Under `CCOc1ccc(CCNC(=O)c2cc3ccccc3n2Cc2cccc(C)n2)cc1OCC` stands “inactive”. In the case of `CCOC(=O)C1CCN(C(=O)C2(NC(=O)Nc3ccccc3Cl)CCCC2)CC1` it was “inactive”; in that of `CCOc1ccc(CCNC(=O)c2cc3ncccc3n2Cc2cccc(C)n2)cc1OCC`, “inactive”; in that of `CCOc1ccc(CCNC(=O)c2cc3ccccc3n2CCN2CCOCC2)cc1OCC`, “inactive”.

The record behind these values is PubChem BioAssay AID686935 (National Center for Advancing Translational Sciences (NCATS), 2013).
